# Results from PubChem BioAssay (NCI).
# The panel holds about 83,000 compounds, 20% with a hit somewhere; the sample as a whole holds those more often.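 Single-concentration screen, 48 h exposure, 96-well plates. Endpoint: percent growth. Below 10 = active.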 A number with no mark means an inactive call. Calls of active or inactive are those of the source.
# System: MDA-MB-468 breast
# Experiment: NCI-60 one-dose screen, 48 h (100 = growth as untreated, 0 = no growth, -100 = all killed)
# Conditions: 10 µM unless noted
row,SMILES,growth
1,COc1cc(Nc2ncnc(Nc3ccc4c(n3)NC(=O)C(C)(C)O4)n2)cc(OC)c1OC,-24.5% (active)
2,CC(=O)OCC(OC(C)=O)C(OC(C)=O)C(OC(C)=O)C(OC(C)=O)C(/C=N/Nc1ccccc1)=N/Nc1ccccc1 (centres undefined),46.4%
3,CCN(CCO)CCCOc1ccc2c(Nc3cc(CC(=O)Nc4cccc(F)c4)[nH]n3)ncnc2c1,36.7%
4,CC1(C)N=C(N)N=C(N)N1c1cc(Cl)ccc1Cl,53.5%
5,Cc1nn2c(-c3nc4cc(Cl)c(Cl)cc4[nH]3)c(-c3ccc(F)cc3)nc2s1,8.3% (active)
6,O=C(CNc1ccc(Cl)cc1)Nc1ccc(-c2nc3ccccc3s2)cc1,-11.2% (active)
7,COC(=O)CNC(=O)[C@]12CCC(C)(C)C[C@H]1C1=CC[C@@H]3[C@@]4(C)Cc5c([nH]c6ccccc56)C(C)(C)[C@@H]4CC[C@@]3(C)[C@]1(C)CC2,102%
8,CCCCN(C)N=Nc1ccc(C(N)=O)cc1,102%
9,COc1cc2c(cc1OC)C(C(CCCCCC(CCC(C)C)C1NCCc3cc(OC)c(OC)cc31)CCC(C)C)NCC2 (centres undefined),-87.1% (active)
10,COc1cc(C2N=C(NNc3ccccc3)NC(C)=C2C(C)=O)ccc1O (centres undefined),93.3%
11,Cc1nn(-c2ccccc2)c2c1C(c1ccc([N+](=O)[O-])cc1)C(C#N)=C(N)O2 (centres undefined),108%
12,COc1ccc(Nc2ncc(C#N)c(NCCCNC(=O)C3CCC3)n2)cc1,43%
13,CC(C)c1ccc(NC(=O)Nc2ccc(NC(=O)c3ccccc3N)cc2)cc1,81.4%
14,CC(=O)Nc1nc(C(=O)N2N=C(C)/C(=C/c3ccc(Cl)cc3)C2=O)cs1,103%
15,C/C(=C(/c1ccccc1)c1ccc(N2C(=O)c3cccc4c(N5CCN(C)CC5)ccc(c34)C2=O)cc1)c1ccccc1,42.5%
16,CC1CN(CCCOC(=O)Nc2ccc(Cl)cc2)CCN1C(C)(C)C (centres undefined),104%
17,Cc1nc(O)cc(=O)[nH]1,113%
18,COc1cc(C(=O)c2ccccc2C(=O)O)c(OC)c2c1CCCC2,94.7%
19,O=C(NNC(=O)c1ccc([N+](=O)[O-])cc1)c1ccc([N+](=O)[O-])cc1,109%
20,CNC(=O)c1cc(Oc2ccc(NC(=O)c3[nH]c(SC)nc3-c3ccc(F)cc3)cc2)ccn1,70.9%

row,SMILES,growth
1,O=S(=O)(Nc1ccc(-c2nc(-c3cccc(O)c3)c(-c3ccnc(Br)c3)[nH]2)cc1)c1ccccc1,-3.6% (active)
2,COc1ccc(N2CCN(c3nc(-c4ccccc4)c(C#N)c(=O)[nH]3)CC2)cc1,97.9%
3,Cc1cc2cn3c4cccnc4[nH]c(=O)c3c2cc1C,37.2%
4,C=CCCCCCCCCC(=O)OC(C)C,97.5%
5,CN1CCN(C(=S)SCCCCOc2cc(=O)oc3ccccc23)CC1,56.3%
6,O=C1CC(c2ccc3c(c2)OCO3)Nc2cc3c(cc21)OCO3 (centres undefined),-11.3% (active)
7,O=c1[nH]c(CN2CCN(c3ccccc3)CC2)nc2c(Br)cc(Br)cc12,114%
8,CC(C)(C#N)c1cc(F)cc(C(=O)Nc2cc(Nc3ncccc3-c3ncnc4nc[nH]c34)ccc2F)c1,107%
9,CCOCC[P+](c1ccccc1)(c1ccccc1)c1ccccc1,2.17% (active)
10,COc1ccc(C2=NOC(CC(=O)N(CCO)CCO)C2)cc1OC1CCCC1 (centres undefined),90.2%
11,COc1ccc(-c2nc3sccn3c2-c2nc3c([nH]2)C(=O)c2ccccc2C3=O)cc1,95%
12,Cc1ccc2c(-n3nc(C#N)c(C#N)c3N)cc(=O)[nH]c2c1,92.6%
13,CC1=C(N2CCOCC2)C(N2CCOCC2)=C(C)C(=O)C1=O,97.1%
14,COc1cc(C2=NN(C=O)C(c3cccc(Nc4ccnc5cc(Cl)ccc45)c3)C2)cc(OC)c1OC (centres undefined),59.2%
15,COc1ccc(C2C(C#N)=C(N)Oc3n[nH]c(-c4cccs4)c32)cc1I (centres undefined),86.8%
16,CCCCCCCCCN1C(=O)/C(=c2\sc3n(c2=O)C2C(NN=3)N(CC)C(=O)N2CC)c2ccccc21 (centres undefined),37.9%
17,O=S(=O)(NCCCNc1cc(-c2cn(-c3ccccc3)nc2-c2cccc(O)c2)ccn1)c1ccc(F)cc1,-1.5% (active)
18,FCOC(C(F)(F)F)C(F)(F)F,108%
19,COc1ccc(OC)c(-c2c(C#N)c(-c3cccs3)nc3c2c(-c2ccccc2)nn3-c2ccccc2)c1,104%
